# Test results: PubChem BioAssay AID504692 (The Scripps Research Institute Molecular Screening Center, 2011)
# Out of some 340,000 compounds screened, about 2,000 (0.59%) were called active. Rule as the data show it: active = activation mostly above about 9.5% (no sharp cut-off); inactive = mostly below about 7.6%. This excerpt belongs to a sample that is enriched for actives.
# Target: 5-hydroxytryptamine receptor 5A (Homo sapiens) (UniProt P47898)
# Assay: HTR5A agonists in luminescence cell assay, primary screen, counter-screen for OPRM1-OPRD1 heterodimer agonist project, full-deck HTS (AID 504692);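 also: 0% = cells with vehicle only and 100% = reference agonist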
# Details: cell-based, at 9.3 µM, hits give high values
# Chain of 5-hydroxytryptamine receptor 5A (Homo sapiens) (P47898 whole entry, looked up): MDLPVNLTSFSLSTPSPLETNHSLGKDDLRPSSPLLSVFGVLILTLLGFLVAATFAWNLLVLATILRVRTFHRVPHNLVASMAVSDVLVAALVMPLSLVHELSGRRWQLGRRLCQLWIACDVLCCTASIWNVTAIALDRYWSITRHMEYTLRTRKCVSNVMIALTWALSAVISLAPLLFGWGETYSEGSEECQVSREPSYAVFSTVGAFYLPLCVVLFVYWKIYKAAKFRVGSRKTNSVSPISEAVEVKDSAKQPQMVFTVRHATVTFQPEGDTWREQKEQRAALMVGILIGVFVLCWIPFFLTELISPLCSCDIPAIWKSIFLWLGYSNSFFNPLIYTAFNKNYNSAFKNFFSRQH
row,Structure (SMILES),activation
1,CN(C)CCCNC(=S)N1CCC(c2nc3ccccc3[nH]2)CC1,11.5% (active)
2,NNC(=O)c1ccc(COCC(F)(F)C(F)F)cc1,8.26% (inactive)
3,C/C(=N\NC(=S)NC1CCCCC1)c1ccc(C)o1,6.64% (inactive)
4,CCC(C)NC(=O)CCCc1ccccc1 (stereo not drawn),14.8% (active)
5,CCOC(=O)c1c(NC(=O)NC(C)(C)C)sc2c1CCN(C)C2,-2.16% (inactive)
6,COC(=O)c1ccc(NCc2cc(O)ccc2O)cc1,6.1% (inactive)
7,COc1ccc(C(=O)O/N=C(\N)Cc2ccc(Cl)cc2Cl)cc1OC,27.1% (active)
8,CCOC(=O)c1cnc2sccn2c1=O,21% (active)
9,CN(Cc1ccccc1)C(=O)c1cccc(C(=O)N(C)Cc2ccccc2)c1,-0.63% (inactive)
10,CN1c2ccc(C=O)c3c(C=O)ccc(c23)N(C)C1(C)C,20.2% (active)
11,CCOC(=O)c1c(NC(=O)CSc2cn(CC)c3ccccc23)sc2c1CCC2,-4.94% (inactive)
12,COc1ccc2c(c1)C(=O)CC(c1ccccc1)O2 (stereo not drawn),-1.73% (inactive)
13,OCCC1CN(Cc2cccn2-c2nccs2)CCN1CCc1ccccc1 (stereo not drawn),0.07% (inactive)
14,Brc1ccc(-c2nn[nH]n2)cc1,8.54% (inactive)
15,CCc1ccc(OCC(=O)OC(C)C(=O)NC2CC2)cc1 (stereo not drawn),1.16% (inactive)
16,NC(=O)C1(C(N)=O)OC1c1ccc(Cl)cc1Cl (stereo not drawn),3.12% (inactive)
17,CCCN1C(=O)C(NS(=O)(=O)c2ccc(N)cc2)(C(F)(F)F)C(C(=O)OC)=C1C (stereo not drawn),-4.18% (inactive)
18,O=C(CCl)NNc1cccc(Cl)n1,-8.59% (inactive)
19,C=CCSc1nnc2c(n1)-c1cccc3cccc-2c13,-0.69% (inactive)
20,Cc1c(OC(C)C(=O)NCC2CCC(C(=O)O)CC2)ccc2c1oc(=O)c1ccccc12 (stereo not drawn),1% (inactive)

row,Structure (SMILES),activation
1,COc1c(Cl)cc(C(=O)Nc2ccc(Cl)cn2)cc1Cl,18.5% (active)
2,CCc1ccc(NC(=O)CN2C(=O)COc3ccc(S(=O)(=O)N4CCCC4)cc32)cc1,0.59% (inactive)
3,Cc1ccc(/C=N/NC(=O)C(NC(=O)c2ccccc2)c2n[nH]c(=O)c3ccccc23)cc1 (stereo not drawn),3% (inactive)
4,CCOc1cc2c(Cl)ncnc2c(OCC)c1OCC,2% (inactive)
5,Cc1ccc(CN2CCN(Cc3cn(C)nc3-c3ccccc3)CC2CCO)o1 (stereo not drawn),-1.42% (inactive)
6,CCCCN(CCCC)CCC(O)c1cc2c(Cl)cc(Cl)cc2c2cc(C(F)(F)F)ccc12 (stereo not drawn),5.23% (inactive)
7,CCSc1nc(O)c(C(c2cccc(OC)c2)c2c(O)nc(SCC)[nH]c2=O)c(=O)[nH]1,6.11% (inactive)
8,Cc1ccc(C(=O)NC2CCN(C(=O)Nc3ccc(F)cc3)CC2)cc1,4.38% (inactive)
9,CC(C)(C)C(=O)NC(NC(=S)Nc1ccc(S(N)(=O)=O)cc1)C(Cl)(Cl)Cl (stereo not drawn),3.71% (inactive)
10,CCOC(=O)C1=C(O)/C(=C/c2ccc(OCC(=O)Nc3ccc(C)cc3)cc2)N=C1C,23.3% (active)
11,CC1Cc2ccccc2N1C(=O)CSc1nnc(-c2ccc(S(=O)(=O)N3CCCC3)cc2)n1C (stereo not drawn),2.27% (inactive)
12,CCOC(=O)c1c(/N=C/c2cc(C)ccc2O)sc2c1CCC2,3.38% (inactive)
13,O=C(CCNS(=O)(=O)c1ccccc1C(F)(F)F)NCc1ccc2c(c1)OCO2,-3.01% (inactive)
14,COc1ccc(CCNC(=O)CC2SC(=Nc3cc(C)cc(C)c3)NC2=O)cc1OC (stereo not drawn),1.71% (inactive)
15,CCSc1nc2sc3c(c2c(=O)[nH]1)CC(C)(C)OC3,2.29% (inactive)
16,Cc1ccc(S(=O)(=O)N(CC(=O)NCCSC2CCCCC2)c2ccccc2F)cc1,2.64% (inactive)
17,CC(C)CNS(=O)(=O)c1ccc(CCC(=O)NCc2ccc(Cl)cc2)cc1,0.62% (inactive)
18,COc1ccc(NC(=O)CSc2nnc(-c3ccccc3F)n2C2CC2)cc1S(N)(=O)=O,-5.29% (inactive)
19,CCn1c(SCC(=O)N/N=C/c2ccccc2OCC(=O)O)nnc1-c1ccc(C(C)(C)C)cc1,-0.31% (inactive)
20,CNS(=O)(=O)c1cccc(C(=O)OCCCC(=O)c2ccccc2)c1,2.3% (inactive)

row,Structure (SMILES),activation
1,CC(CCn1cccn1)NC(=O)CCc1nnc(CCc2ccccc2)o1 (stereo not drawn),4.98% (inactive)
2,O=C(OCc1ccc([N+](=O)[O-])cc1)C1CC(=O)N(Cc2ccccc2Cl)C1 (stereo not drawn),-0.92% (inactive)
3,CC(C)CC(=O)NC(=S)NCc1ccccc1,-0.72% (inactive)
4,CC(=O)c1c(C)[nH]c(C(=O)OCC(=O)Nc2c(C)n(C)n(-c3ccccc3)c2=O)c1C,1.57% (inactive)
5,Cc1ccc(S(=O)(=O)N2CCN(C(=O)COC(=O)/C=C/c3cccc(Cl)c3)CC2)c(C)c1,8.67% (inactive)
6,CCc1cccc(C)c1NS(=O)(=O)c1c(C)nc2sccn2c1=O,0.59% (inactive)
7,O=C(Nc1ccc2c(c1)OCO2)C1CC1(Cl)Cl (stereo not drawn),12.7% (inactive)
8,CC1CCN(S(=O)(=O)c2ccc3c(c2)n(C)c(=O)n3C)CC1,4.68% (inactive)
9,CCOc1ccc(C(=O)Nc2ccc(S(=O)(=O)Nc3cc(C)on3)cc2)cc1,5.44% (inactive)
10,O=S(=O)(Nc1ccccc1Br)c1cccs1,8.11% (inactive)
11,COc1cccc(/C=N/NC(=O)c2[nH]nc3c2CCc2ccccc2-3)c1O,18.3% (active)
12,Cc1ccn2c(c1)nc(=O)c1cc(S(=O)(=O)N3CCC(C)CC3)ccc12,0.6% (inactive)
13,Cc1ccc(C)c(NC(=O)CCC(=O)N/N=C2/CC(=O)CC(C)(C)C2)c1,0.95% (inactive)
14,O=c1cc(CO)oc(C(Nc2cccc([N+](=O)[O-])c2)c2ccccn2)c1O (stereo not drawn),0.87% (inactive)
15,CN(CCC(=O)Nc1cc(S(=O)(=O)N(C)C)ccc1Cl)CC(=O)Nc1ccc(F)cc1,11.8% (active)
16,O=C(Nc1ccc(C(=O)N2CCOCC2)cc1)Nc1cccc(C(F)(F)F)c1,28.4% (active)
17,CC(C)(C)OC(=O)N1CCC(NC(=O)c2[nH]cnc2C(=O)N[C@@H](Cc2ccccc2)C(=O)OCc2ccccc2)CC1,38% (active)
18,CCCCCCCCCCOC(=O)Cn1c(COc2ccc(C)cc2)[n+](C)c2ccccc21,9.74% (active)
